These results are taken from PubChem BioAssay (NCATS).

Results filed as inconclusive are left out. Active and inactive are the calls of the source. Calls follow the shape of the full dose curve.

Atrial natriuretic peptide receptor 1 (Homo sapiens), sequence (P16066 whole entry, looked up, the tested form may be a part): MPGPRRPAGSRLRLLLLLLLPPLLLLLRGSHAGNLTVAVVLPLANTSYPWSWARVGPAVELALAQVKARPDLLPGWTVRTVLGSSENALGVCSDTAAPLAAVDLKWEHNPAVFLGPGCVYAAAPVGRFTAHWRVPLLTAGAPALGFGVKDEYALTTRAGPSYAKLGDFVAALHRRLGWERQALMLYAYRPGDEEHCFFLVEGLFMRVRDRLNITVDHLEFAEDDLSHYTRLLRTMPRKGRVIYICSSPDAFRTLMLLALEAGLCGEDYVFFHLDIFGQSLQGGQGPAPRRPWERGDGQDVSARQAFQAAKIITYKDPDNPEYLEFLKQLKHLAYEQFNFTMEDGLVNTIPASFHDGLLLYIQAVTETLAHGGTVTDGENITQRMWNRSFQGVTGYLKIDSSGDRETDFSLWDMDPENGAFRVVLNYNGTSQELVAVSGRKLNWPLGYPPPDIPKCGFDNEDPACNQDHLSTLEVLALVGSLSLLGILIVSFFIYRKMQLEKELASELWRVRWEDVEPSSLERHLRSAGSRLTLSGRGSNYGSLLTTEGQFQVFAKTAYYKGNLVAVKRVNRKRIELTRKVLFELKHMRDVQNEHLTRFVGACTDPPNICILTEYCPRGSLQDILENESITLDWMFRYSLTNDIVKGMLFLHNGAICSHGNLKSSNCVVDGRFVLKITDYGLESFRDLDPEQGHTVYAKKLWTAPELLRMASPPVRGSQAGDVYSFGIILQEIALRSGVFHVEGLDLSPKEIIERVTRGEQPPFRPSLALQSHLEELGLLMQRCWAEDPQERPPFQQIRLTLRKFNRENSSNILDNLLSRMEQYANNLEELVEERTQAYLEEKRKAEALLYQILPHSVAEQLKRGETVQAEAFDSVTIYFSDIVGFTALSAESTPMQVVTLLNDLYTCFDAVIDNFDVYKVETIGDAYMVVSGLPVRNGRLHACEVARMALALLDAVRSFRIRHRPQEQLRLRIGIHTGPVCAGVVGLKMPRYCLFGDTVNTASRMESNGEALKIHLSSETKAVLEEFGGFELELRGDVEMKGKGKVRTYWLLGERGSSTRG

This test has as its target Atrial natriuretic peptide receptor 1 (Homo sapiens) (UniProt P16066). Briefly: Natriuretic polypeptide receptor (hNpr1) antagonism - Pilot screen (AID 1347049). The note with it: hNpr1 cells, antagonist mode cGMP read-out; series mostly up to 57.5 µM. The procedure: In order to identify small molecular compounds that inhibit the hNpr1 receptor we developed a high-throughput assay to measure inhibition of the guanylate cyclase activity of the receptor. cGMP production was measured using a circular permutated Firefly luciferase (FLuc) enzyme functionally linked to the cGMP binding domain of human phosphodiesterase 5 (GloSensor technology pGS-40F, (Fan, F. et al. 2008). The cGMP-sensor was expressed in human embryonic kidney 293 (HEK-293) cells and FLuc activity was measured after stimulation with hNrp agonist peptide. hNrp agonists activates the receptor's associated guanylyl cyclase (GC) domain producing cGMP which then binds to the GloSensor resulting in FLuc activation, the enzymatic activity of which can be measured as bioluminescence with addition of luciferin substrate.
F. Fan, B. F. Binkowski, B. L. Butler, P. F. Stecha, M. K. Lewis, K. V. Wood, Novel genetically encoded biosensors using firefly luciferase. ACS Chem Biol 3, 346-351 (2008).
This assay was initially piloted by testing with a small diversity library of compounds with known pharmacological activity.
PROTOCOL TABLES (as described by Inglese J, Shamu CE and Guy RK. 2007)
SEQUENCE No. (e.g., 1, 2, 3, etc.); […] (e.g., Cells, Incubation, Reagent, etc.); VALUE and DESCRIPTION.
1. Cells. Seed 1500 HEK293 cGMP-sensor cells expressing hNpr1 per well in 4uL into Greiner 1536-well white/solid bottom high base, tissue culture-treated plates.
2. Incubation. Incubate plated cells at 37C in 5% CO2, 95% RH overnight.
3. Reagent. Add 1uL per well GloSensor reagent from Promega (2% final concentration) or CO2 independent media vehicle control to respective columns of Greiner 1536-well plates.
4. Incubation. Incubate plated cells at room temperature for 2 h, protect from light.
5. Compounds. Library compounds and A-71915 control added at 23 nL per well, transferred by Pin Tool.
6. Incubation. Incubate plated cells for 30 min. at room temperature, protect from light.
7. Detector. GloSensor baseline pre-read luminescence measured using CCD-based camera (Viewlux).
8. Compound. Add 1uL of hNppA peptide to 0.1 nM final concentration to stimulate hNpr1 or CO2 independent media as vehicle control.
9. Incubation. Incubate treated cells at room temperature for 20 min., protect from light.
10. Detector. GloSensor post-hNppA luminescence measured using CCD-based camera (Viewlux).
NOTES (numbers refer to Sequence numbers above)
1. HEK293 cells expressing hNpr1 and GIP/pGS-40F grown to 85-95% confluence (48-72 h) in T175 culture flasks (CO2 independent media supplemented with 10% FBS, 1% Pen/Strep antibiotics and 1 ug/mL puromycin). Trypsinize and harvest cells from T175 culture flasks and filter through 40 um cell strainer. Cells counted with Invitrogen Countess (30,000,000 - 50,000,000 cells/flask). Cells diluted to a final concentration of 375 cells/uL in CO2 independent media and a Millipore multidrop used to dispense 1500 cells per well (4uL/well) into 9 x 1536-well Greiner White/Solid bottom, high base tissue-culture treated (TC) plates and one Aurora 1536-well Black/Clear bottom, low base, TC plate (for visual inspection of cell health throughout the duration of the assay).
2. Cells incubated overnight at ambient temperature, 24 h. at 37C in 95% RH incubator protected from light, covered with metal lid with gas-exchange holes.
3. Prepare GloSensor Reagent (Promega): Reconstitute GloSensor luciferase substrate by adding 8.2mL Hepes buffer to 250mg substrate, mix well, protect from light and stored at -80C. Prepare a fresh 12% GloSensor solution in CO2 independent supplemented plating media (see above). Mix well and store at ambient temperature, protected from light. 1uL 12% GloSensor Luciferase Reagent added (2% final concentration) to respective columns of 9 x 1536-well Greiner plate with BioRaptr, 1uL CO2 independent plating media added to respective columns as vehicle control with BioRaptr.
4. […]
With `CC(=O)c1ccc(S(=O)(=O)NC(=O)NC2CCCCC2)cc1`, the result was inactive.
To `COc1ccccc1N1CCN(CCCNc2cc(=O)n(C)c(=O)n2C)CC1` belongs “inactive”.
Consider `CCN(CC)CCNC(=O)c1ccc(N)cc1`, for which the outcome was inactive.
As for `O=C(O)CCc1nc(-c2ccccc2)c(-c2ccccc2)o1`, the entry is “inactive”.
As for `CC/C(=C(\c1ccccc1)c1ccc(OCCN(C)C)cc1)c1ccccc1`, the outcome was inactive.
On to `O=C1NC(=O)C(c2ccccc2)(c2ccccc2)N1`, for which the outcome was inactive.
As to `NC(N)=Nc1nc(CSCC/C(N)=N/S(N)(=O)=O)cs1`, the result was inactive.
To `COc1cccc(-c2cc(=O)c3ccccc3o2)c1N` belongs “inactive”; to `COC(=O)[C@@H]1[C@H]2C[C@H]3c4[nH]c5ccccc5c4CCN3C[C@@H]2CC[C@@H]1O`, “inactive”; to `CC(=O)O[C@]1(C(C)=O)CC[C@H]2[C@@H]3C=C(Cl)C4=CC(=O)[C@@H]5C[C@@H]5[C@]4(C)[C@H]3CC[C@@]21C`, “inactive”.
As for `O=C(NCCN1CCOCC1)c1ccc(Cl)cc1`, the entry is “inactive”.
Regarding `CCCCC1C(=O)N(c2ccccc2)N(c2ccccc2)C1=O`, the outcome was inactive.
As for `CC1(C)CCC2=C(O1)c1ccccc1C(=O)C2=O`, the entry is “inactive”.
On to `CCn1cc(C(=O)O)c(=O)c2ccc(C)nc21`, for which the outcome was inactive.
For the molecule `CC(C)NCC(O)COc1cccc2[nH]ccc12` (stereo not drawn), the result was inactive.
As for `Clc1ccc(C(c2ccc(Cl)cc2)n2cc[n+](CC(OCc3ccc(Cl)cc3Cl)c3ccc(Cl)cc3Cl)c2)cc1` (stereo not drawn), the entry is “inactive”; as for `CC(C)OC(=O)C(C)(C)Oc1ccc(C(=O)c2ccc(Cl)cc2)cc1`, “inactive”; as for `CC1=C(/C=C/C(C)=C/C=C/C(C)=C/C(=O)Nc2ccc(O)cc2)C(C)(C)CCC1`, “inactive”.
On to `CC(=O)CCCCn1c(=O)c2c(ncn2C)n(C)c1=O`, for which the result was inactive.
For `CCCNC(=O)NS(=O)(=O)c1ccc(Cl)cc1`, the result was inactive.
As for `NCCS`, the entry is “inactive”.
To `CCN(CC)CCOC(=O)c1ccc(N)cc1` belongs “inactive”.
For `Clc1ccc(Cn2c(CN3CCCC3)nc3ccccc32)cc1`, the outcome was inactive.
As for `O=c1cc(-c2ccc(O)cc2)oc2cc(O)cc(O)c12`, the entry is “inactive”; as for `O=c1c(-c2ccc(O)cc2)coc2cc(O)ccc12`, “inactive”.
As for `CC(=O)N[C@@H](CS)C(=O)O`, the entry is “inactive”.
To `CCCCCN(C)CCC(O)(P(=O)(O)O)P(=O)(O)O` belongs “inactive”; to `O=C1NCC2(CCN(CCc3ccccc3)CC2)O1`, “inactive”; to `C[N+](C)(C)CCCCCC[N+](C)(C)C`, “inactive”.
Take `CN(C)CCC(c1ccccc1)c1ccccn1` (stereo not drawn): the outcome was inactive.
To `CCN(CC)C(=O)c1ccc(O)c(OC)c1` belongs “inactive”; to `Cc1cccc(C)c1OCC(C)N` (stereo not drawn), “inactive”.
For `CCN1CCC[C@H]1CNC(=O)c1cc(S(N)(=O)=O)ccc1OC`, the outcome was inactive.
